# Test results as given in PubChem BioAssay AID430 (Sanford-Burnham Center for Chemical Genomics, 2006).
# About 1,100 (1.7%) of roughly 63,000 compounds were called active. Cut-off read from the data, not from the text of the source: active = cytotoxicity above about 50%; inactive = the rest. For the sample, actives were picked, then their nearest neighbours and some compounds at random. Entries with a potency or affinity are not part of this list.
# Experiment: cytotoxicity in HPDE-C7 cells, cell-based, fluorescence, HTS (AID 430);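 note: cells exposed to compound for 48 hours before viability readout; 0% = vehicle and 100% = reference cytotoxic drug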
# Details: HPDE-C7 pancreatic duct cells viability, at 10 µM, hits give high values
row,Structure (SMILES),cytotoxicity
1,CCOC(=O)CSc1nnc(-c2ccc(S(=O)(=O)N3CCC(C)CC3)cc2)o1,2% (inactive)
2,CCOc1ccc(Nc2cc(C)nc(-n3nc(C)cc3C)n2)cc1,49.1% (inactive)
3,O=C(Cc1cccs1)Nc1cccc(C(=O)Nc2ccco2)c1,54.2% (active)
4,O=C(NCc1ccc(Cl)c(Cl)c1)c1ccco1,-4.6% (inactive)
5,O=C(CN1CCCC1)N1c2ccccc2Sc2ccccc21,-13.6% (inactive)
6,Cc1cc(NC(=O)c2ccc(S(=O)(=O)N(C)C)cc2)no1,-5.2% (inactive)
7,CCCC1=C(C(=O)OCC)C(c2ccccc2OC)NC(=O)N1 (stereo unspecified),-16.5% (inactive)
8,CCCc1nn(C)c2c1C(c1cccnc1)C(C#N)=C(N)O2 (stereo unspecified),3.9% (inactive)
9,COc1ccc(S(=O)(=O)C(C#N)c2nc3ccccc3nc2N2CCCC(C)C2)cc1 (stereo unspecified),61.7% (active)
10,CC(=O)N1CCN(CC(=O)Nc2c(Cl)cc(Cl)cc2Cl)CC1,0% (inactive)
11,Cc1noc(C)c1COC(=O)c1ccc2c(c1)OCO2,-8.9% (inactive)
12,O=C(CSc1nnc(-c2ccccc2Br)o1)N1CCN(C(=O)c2ccco2)CC1,-13.5% (inactive)
13,COC(=O)Nc1sccc1C(=O)Nc1sccc1C(=O)OC,3.5% (inactive)
14,OC(Cn1cncn1)c1ccc(Cl)cc1Cl (stereo unspecified),1.1% (inactive)
15,CCCCNS(=O)(=O)c1ccc2nc(SCC(=O)c3ccc(C#N)cc3)[nH]c2c1,5.7% (inactive)
16,CCOc1ccc(-c2[nH]ncc2-c2ccc(OC)c(OC)c2)c(O)c1,53.7% (active)
17,COc1ccc(-c2nnc(NC(=O)C(C)C)o2)cc1,-7.7% (inactive)
18,COC(=O)C1=C(CSCc2ccco2)NC(=O)NC1c1cc(C)ccc1C (stereo unspecified),-3.6% (inactive)
19,O=C(COc1ccccc1)N1CCN(c2ncnc3c2cnn3-c2ccccc2)CC1,-0.4% (inactive)
20,CCOc1ccc(-c2[nH]ncc2Oc2ccccc2OC)c(O)c1,65.8% (active)
21,CN1CCN(c2nc(Nc3cccc(C(F)(F)F)c3)nc(N3CCOCC3)n2)CC1,65.4% (active)
22,Cn1c(=O)c(NCCO)c2c3c(cccc31)C(=O)c1ccccc1-2,-8.4% (inactive)
23,CNCCOCC(O)CSc1ccccc1 (stereo unspecified),1.2% (inactive)
24,CCOc1ccc(-c2n[nH]c(C)c2-c2ccccc2OC)c(O)c1,-12.5% (inactive)

row,Structure (SMILES),cytotoxicity
1,COc1ccc(C(=O)c2ccc(N(C)C)cc2)c(OC)c1,68.7% (active)
2,c1ccc(CCc2nc(-c3cccnc3)no2)cc1,-9.2% (inactive)
3,Cc1c(/C=N/n2cnnc2)c2ccccc2n1CCOc1ccccc1,67.6% (active)
4,O=C(NC1CCCCC1)C(c1ccc(F)cc1)N(Cc1ccco1)C(=O)Cn1nnc2ccccc21 (stereo unspecified),-13.1% (inactive)
5,Cc1noc(C)c1S(=O)(=O)Nc1ccc(C(=O)N2CCN(c3ccc(Cl)cc3)CC2)cc1,-12.9% (inactive)
6,O=C(CCC1CCCC1)N1CCN(C(=O)COc2ccccc2)CC1,8.2% (inactive)
7,CC(C)(C)OC(=O)N[C@@H](Cc1ccccc1)c1nnc(S(=O)(=O)Cc2cccc(F)c2)o1,-10.9% (inactive)
8,CN(C)c1nc(SCCOC(=O)Nc2ccccc2)nc(N(C)C)n1,19.3% (inactive)
9,N#Cc1c(NC(=O)CCN2C(=O)c3ccccc3C2=O)oc(-c2ccccc2)c1-c1ccccc1,18.8% (inactive)
10,CSc1cccc(NC(=O)CN(C2CCCCC2)S(C)(=O)=O)c1,-17.9% (inactive)
11,COc1ccc(C(O)CNc2ccc(C)cc2)cc1 (stereo unspecified),-2.1% (inactive)
12,O=C(Nc1ccc2c(c1)OCO2)c1cc2n(n1)C(C(F)(F)F)CC(c1ccccc1)N2 (stereo unspecified),64.2% (active)
13,COc1cccc(-c2nc(CS(=O)CC(=O)NC3CC3)c(C)o2)c1 (stereo unspecified),-3% (inactive)
14,Cc1ccc(CNC(=O)c2cc3c(=O)n4ccccc4nc3n(Cc3ccco3)c2=N)cc1,104% (active)
15,CC(C)(C)SCCNS(=O)(=O)c1ccc(F)cc1,5.7% (inactive)
16,CC(=O)N1CCN(C2c3cccc4cccc(c34)C2NS(=O)(=O)c2ccccc2)CC1 (stereo unspecified),-18.7% (inactive)
17,O=c1[nH]cnc2scc(-c3ccc(F)cc3)c12,-4.9% (inactive)
18,O=C(NCCSCc1ccco1)Nc1ccc(Cl)cc1,-8.4% (inactive)
19,O=S(=O)(c1cc(C(F)(F)F)ccc1Cl)N1CCCCCC1,-4% (inactive)
20,O=C(c1ccc(F)cc1)c1ccc(N2CCCC2)cc1,-17.7% (inactive)
21,CCOC(=O)C(Cc1c[nH]c2ccccc12)NC(=O)CNC(C)=O (stereo unspecified),2.5% (inactive)
22,COc1ccc(S(=O)(=O)Cc2ccc(C(=O)N3CCN(c4cccc(C)c4C)CC3)o2)cc1,57% (active)
23,O=C1CC(c2cccs2)c2cc3c(cc2N1)OCCO3 (stereo unspecified),5.6% (inactive)
24,COc1ccc(CCNC(=O)Cn2c(=O)n(Cc3ccco3)c(=O)c3ccc(Cl)cc32)cc1OC,13.9% (inactive)

row,Structure (SMILES),cytotoxicity
1,Cc1ccc(S(=O)(=O)c2c(C)nn(C(C)(C)C)c2OC(=O)c2ccco2)cc1,14.5% (inactive)
2,Cc1ccc(S(=O)(=O)C(C#N)c2nc3ccccc3nc2N2CCC(C)CC2)cc1 (stereo unspecified),5.7% (inactive)
3,COC(=O)CSc1nnc(CSc2nc(C)cc(C)n2)n1Cc1ccco1,-2.1% (inactive)
4,CCn1c(SCC(=O)N(Cc2ccccc2)C2CCS(=O)(=O)C2)nc2ccccc2c1=O (stereo unspecified),-7.3% (inactive)
5,Cc1noc(C)c1S(=O)(=O)Nc1ccc(C(=O)N2CCc3ccccc3C2)cc1,-2.2% (inactive)
6,CCC(c1nnnn1C1CCCCC1)N(Cc1ccco1)Cc1cc2ccc(OC)cc2[nH]c1=O (stereo unspecified),56.8% (active)
7,COc1ccc2c(c1)sc1nc(-c3ccccc3)cn12,53.2% (active)
8,Cc1ccc(F)cc1NC(=O)c1cccc(N(C)C)c1,-10.6% (inactive)
9,CC1CCCCN1C(=O)CSc1nnc(-c2ccco2)n1CC1CCCO1 (stereo unspecified),3.9% (inactive)
10,Cc1ccccc1OCc1nc(-c2ccccc2)no1,-12.2% (inactive)
11,CCN(CC)C(=O)C1CCCN(C/C(C)=C/c2ccccc2)C1 (stereo unspecified),-8.8% (inactive)
12,O=S(=O)(Nc1cccnc1)c1ccc2c(c1)OCCO2,-9.7% (inactive)
13,COc1ccc(S(=O)(=O)n2nc(-c3cc(OC)c(OC)c(OC)c3)cc2N)cc1OC,-3.7% (inactive)
14,COC(=O)c1ccccc1NC(=O)CSc1nnc(CNS(=O)(=O)c2ccc(C)cc2)n1C,-12.6% (inactive)
15,N#CC1=C(N)Oc2cc(N)ccc2C1C1CC=CCC1 (stereo unspecified),59.8% (active)
16,Oc1ccc2c(c1)oc1cc(O)ccc12,56.4% (active)
17,Oc1ccc2ccccc2c1C=NC12CN3CCN(CN(C3)C1)C2,0.3% (inactive)
18,O=C1CC(c2ccc(F)cc2)Cc2nc(N3CCN(c4ccccc4)CC3)ncc21 (stereo unspecified),4.6% (inactive)
19,COc1ccc(Nc2cc(=O)n(C3CCCCC3)c(=O)[nH]2)c(OC)c1,-11.4% (inactive)
20,CCOC(=O)c1ccc2c(c1)nc(SCc1cn3ccsc3n1)n2CC,19.7% (inactive)
21,CC(NC(=O)NC1CCCCC1)C(c1cccs1)N1CCOCC1 (stereo unspecified),-7.5% (inactive)
22,CCOC(=O)Cc1nnc(NC(=O)CSc2nnc3c4ccccc4n(C(C)C)c3n2)s1,-15% (inactive)
23,Nn1c(-c2cccs2)nc2sc3c(c2c1=O)CCCC3,-1.4% (inactive)
24,Cc1cc(C(=O)COC(=O)C2=COCCO2)c(C)n1-c1ccc2c(c1)OCO2,-7.4% (inactive)

row,Structure (SMILES),cytotoxicity
1,Cc1cc(NC(=O)c2cc(-c3cccnc3)nc3c(C)c(C)ccc23)no1,22.3% (inactive)
2,CCNc1ccc2c(Cl)cc(=O)oc2c1,-2% (inactive)
3,O=C(NCc1cccnc1)c1ccc(COc2ccccc2Br)o1,13.1% (inactive)
4,c1ccc(-n2nnnc2SCCCSc2nc3ccccc3s2)cc1,5.8% (inactive)
5,CCc1ccccc1NC(=O)C(CC)Sc1nc2cc3c(cc2c(=O)n1Cc1ccco1)OCO3 (stereo unspecified),2.1% (inactive)
6,CCOC(=O)C1=C(SCC(=O)Nc2ccccc2)NC(=O)C(C#N)C12CCCCC2 (stereo unspecified),1.9% (inactive)
7,Nc1nc(-c2ccc(Cl)cc2)nn1C(=O)c1cccnc1,9.3% (inactive)
8,Cc1ccc(-c2cc(-c3ccccc3Cl)c(C#N)c(N)n2)o1,11.3% (inactive)
9,Cn1nc(C(=O)Nc2ccc(S(=O)(=O)N3CCCCC3)cc2)ccc1=O,-4.3% (inactive)
10,COc1ccc(-n2c(Cc3cccn3C)nnc2SCC(=O)NCC2CCCO2)cc1 (stereo unspecified),-8.1% (inactive)
11,CCCC(N)CCCCCC(=O)O (stereo unspecified),-2.3% (inactive)
12,COC(=O)C1=C(C)NC(=O)CC1c1cccc(Cl)c1Cl (stereo unspecified),-12.9% (inactive)
13,OC(CCN1CCCCC1)(c1ccccc1)C1CCCCC1 (stereo unspecified),-15.8% (inactive)
14,CCc1nc(SCC(=O)Nc2cc(C)on2)c2c(C)c(C)sc2n1,-1.6% (inactive)
15,O=C(c1ccc2ccccc2c1)N1CCN(c2ccccc2)CC1,-4.8% (inactive)
16,c1ccc(-c2oc3ncnc(NCCCN4CCOCC4)c3c2-c2ccccc2)cc1,48.6% (inactive)
17,COc1ccc(NC(=O)c2cc(-c3cc(C)cc(C)c3O)n[nH]2)cc1Cl,59.6% (active)
18,COc1ccc(C2=Nn3c(nnc3-c3ccccc3)SC2)cc1OC,3.6% (inactive)
19,COc1ccccc1-c1nnc(SCC(=O)Nc2c(Cl)cccc2Cl)o1,-1.3% (inactive)
20,Cc1nn(C)c(C)c1S(=O)(=O)N1CCC(C(=O)NC2CCCCCC2)CC1,3.3% (inactive)
21,COc1ccc(-c2noc(C3CCCN(C(=O)c4cccs4)C3)n2)cc1 (stereo unspecified),-9% (inactive)
22,CC(=O)c1cnc2cc(-c3ccccc3)nn2c1C,-20.8% (inactive)
23,Cc1c(C(=O)N2CCCC2)oc2c1-c1[nH]ncc1CC2,1% (inactive)
24,COc1cccc(C2C3=C(N=C4SCC(=O)N42)c2ccccc2CC3)c1OC (stereo unspecified),-2.4% (inactive)
